This is an account of results in PubChem BioAssay (Tox21).

Results filed as inconclusive are left out. Calls of active or inactive are those of the source. Unless noted, calls follow the shape of the dose curve; as a rule, active = well fitted curve in the direction sought with a large enough effect in the repeat runs; inconclusive = weak or mixed curves; inactive = no such curve, though single readings can be large; an effect the other way counts as inactive or inconclusive.

A short description of assay [1]: A CellTox Green Cytotoxicity Assay to monitor cytotoxicity in HepG2 cells - 0 hour (AID 1224882). Also: nearly all actives have a fitted effect of over 35% in size. The essentials: (§1)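 HepG2 cells were seeded together with the CellTox Green dye at 600 cells/well, left 5 h at 37 C/5% CO2, then given compounds in DMSO. Fluorescence from dye bound to dead-cell DNA was read repeatedly over 40 h of treatment at 37 C.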
Assay [2] can be described thus: A CellTox Green Cytotoxicity Assay to monitor cytotoxicity in HEK293 cells - 8 hour (AID 1224884). Also: nearly all actives have a fitted effect of over 35% in size. The method, boiled down: (§2)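 HEK293 cells premixed with CellTox Green dye were seeded at 600 cells/well and left 5 h at 37 C/5% CO2 before pin transfer of 23 nL compound in DMSO. Fluorescence from dye bound to dead-cell DNA was read during 40 h treatment.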
A short description of assay [3]: qHTS RealTime-Glo MT Cell Viability Assay in HepG2 cells - 16 hour (AID 1224885). Also: nearly all actives have a fitted effect of over 50% in size. The essentials: (§3)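 Cell number in HepG2 cultures estimated from NanoLuc luminescence generated by metabolic reduction of a prosubstrate by living cells. The homogeneous, nonlytic format allowed repeated reads at 0, 8, 16, 24, 32 and 40 h of compound exposure.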
(In general: Quantitative high-throughput screening tests each substance at several concentrations.)

The nature of assay [4]: qHTS RealTime-Glo MT Cell Viability Assay in HEK293 cells - 24 hour (AID 1224886). Also: nearly all actives have a fitted effect of over 50% in size. Also: potency is read from the fitted curve at half-maximal effect. The method, boiled down:
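Homogeneous bioluminescent viability format in HEK293 cells (600 cells/well). Following 5 h at 37 C/5% CO2, 23 nL compound was pintooled; the signal was measured repeatedly during 40 h incubation.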

Assay [5] can be described thus: qHTS RealTime-Glo MT Cell Viability Assay in HEK293 cells - 8 hour (AID 1224887). Also: nearly all actives have a fitted effect of over 50% in size. Also: potency is read from the fitted curve at half-maximal effect. The method, boiled down: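 HEK293 cells mixed with RealTime-Glo reagents (NanoLuc plus cell-permeant prosubstrate) at 600 cells/well, preincubated 5 h at 37 C/5% CO2, then given 23 nL compound in DMSO. Nonlytic luminescence from viable cells was read at 0, 8, 16, 24, 32 and 40 h.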
The nature of assay [6]: A CellTox Green Cytotoxicity Assay to monitor cytotoxicity in HEK293 cells - 16 hour (AID 1224888). Also: nearly all actives have a fitted effect of over 35% in size. The essentials:
as §2

The nature of assay [7]: qHTS RealTime-Glo MT Cell Viability Assay in HepG2 cells - 0 hour (AID 1224889). Also: nearly all actives have a fitted effect of over 50% in size. The method, boiled down: as §3
The nature of assay [8]: A CellTox Green Cytotoxicity Assay to monitor cytotoxicity in HepG2 cells - 8 hour (AID 1224890). Also: nearly all actives have a fitted effect of over 45% in size. The method, boiled down:
as §1

The nature of assay [9]: qHTS assay to identify small molecule antagonists of the estrogen receptor alpha (ER-alpha) signaling pathway using the BG1 cell line in the presence of 0.1 nM 17-beta-estradiol - cell viability counter screen (AID 1259241). Also: nearly all actives have a fitted effect of over 40% in size. The essentials:
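Estradiol-stimulated (0.1 nM) VM7Luc4E2 cells exposed to compounds 22 hr; viability measured by fluorescence of cleaved CellTiter-Fluor substrate after 30 min.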

Assay [10] can be described thus: qHTS assay to identify small molecule antagonists of the androgen receptor (AR) signaling pathway using the MDA cell line in the presence of 0.5 nM R1881 - cell viability counter screen (AID 1259242). Also: nearly all actives have a fitted effect of over 45% in size. The essentials:
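MDA-kb2 cells (human breast carcinoma, stably carrying MMTV-luciferase reporter) were exposed to compounds with 0.5 nM R1881 (final) for 16 hr at 37C, 0% CO2; viability then read as live-cell protease fluorescence (CellTiter-Fluor, 30 min) in the same wells.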

Assay [11] in a line: qHTS assay to identify small molecule HDAC inhibitors (AID 1259364). Also: top concentration of the series differs between compounds; nearly all actives have a fitted effect of over 45% in size. The method, boiled down:
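Wild-type HCT-116 cells were plated overnight, exposed to compounds for 2 h at 37 °C, then given HDAC-Glo class I/II luminogenic reagent for 30 min at room temperature before luminescence was read.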

Assay [12] can be described thus: qHTS assay to identify small molecule agonists of the sonic hedgehog signaling (Shh) pathway - cell viability counter screen (AID 1259366). Also: nearly all actives have a fitted effect of over 50% in size. Also: potency is read from the fitted curve at half-maximal effect. The method, boiled down: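 Same-well cytotoxicity read. Gli1-Luc reporter 3T3 cells; compounds 24hr, 37C/5% CO2; CellTiter-Fluor fluorescence.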
The nature of assay [13]: qHTS assay to identify small molecule antagonists of the sonic hedgehog signaling (Shh) pathway - cell viability counter screen (AID 1259367). Also: nearly all actives have a fitted effect of over 55% in size. Also: potency is read from the fitted curve at half-maximal effect. The essentials:
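NIH/3T3-derived Gli1-Luc reporter cells (2,000 per well) rested 4 hr at 37 C, then received DMSO compounds plus conditioned medium. After 23 hr of treatment, CellTiter-Fluor was added for 1 hr at 37C and fluorescence read.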

A short description of assay [14]: qHTS assay to identify small molecule agonists of the sonic hedgehog signaling (Shh) pathway (AID 1259368; calls by dose curve; also: series mostly up to about 92 µM; nearly all actives have a fitted effect of over 15% in size). The method, boiled down: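 NIH/3T3-derived 3T3Gli1-Luc cells carrying a stably integrated Gli1 response element–firefly luciferase reporter were plated, left 4 hr at 37 C, then given compounds in DMSO for 24 hr. Luminescence was read 30 min after adding luciferase reagent.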

The target in assay [15] is Estrogen receptor (Homo sapiens) (UniProt P03372). As to the kind of experiment: qHTS assay to identify small molecule antagonists of the estrogen receptor alpha (ER-alpha) signaling pathway using the BG1 cell line in the presence of 0.1 nM 17-beta-estradiol (AID 1259244). Also: nearly all actives have a fitted effect of over 50% in size. The method, boiled down:
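VM7Luc4E2 cells (endogenous full-length ER-alpha, stable 4xERE-luciferase) were grown 5 days in phenol red-free medium with charcoal-stripped FBS, then exposed 22 h at 37C to compounds plus 0.1 nM (final) 17beta-estradiol; ONE-Glo luminescence read-out.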

A short description of assay [16]: qHTS assay to identify small molecule HDAC inhibitors - cell viability counter screen (AID 1259365). The method, boiled down: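 After overnight seeding at 1,500 cells per well, wild-type HCT-116 cultures took up compounds in DMSO for 2hr at 37 C. Viable cell content came from luminescence with CellTiter-Glo.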
Assay [17] in a line: qHTS assay to identify small molecule phospholipidosis (PLD) inducers (AID 1259344; active = well fitted curve in the direction sought with a large enough effect; an effect the other way counts as inactive or inconclusive). The method, boiled down: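 HepG2 cells on collagen I, attached 4 h at 37 C, were co-treated with compound and LipidTOX Red dye for 24 h at 37 C, then fixed with paraformaldehyde plus Hoechst 33342 and imaged by high-content microscopy for phospholipid accumulation.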
Assay [18] is described as follows: A CellTox Green Cytotoxicity Assay to monitor cytotoxicity in HepG2 cells - 32 hour (AID 1224883). Also: nearly all actives have a fitted effect of over 50% in size. The method, boiled down: as §1

Estrogen receptor (Homo sapiens), sequence (P03372 whole entry, looked up): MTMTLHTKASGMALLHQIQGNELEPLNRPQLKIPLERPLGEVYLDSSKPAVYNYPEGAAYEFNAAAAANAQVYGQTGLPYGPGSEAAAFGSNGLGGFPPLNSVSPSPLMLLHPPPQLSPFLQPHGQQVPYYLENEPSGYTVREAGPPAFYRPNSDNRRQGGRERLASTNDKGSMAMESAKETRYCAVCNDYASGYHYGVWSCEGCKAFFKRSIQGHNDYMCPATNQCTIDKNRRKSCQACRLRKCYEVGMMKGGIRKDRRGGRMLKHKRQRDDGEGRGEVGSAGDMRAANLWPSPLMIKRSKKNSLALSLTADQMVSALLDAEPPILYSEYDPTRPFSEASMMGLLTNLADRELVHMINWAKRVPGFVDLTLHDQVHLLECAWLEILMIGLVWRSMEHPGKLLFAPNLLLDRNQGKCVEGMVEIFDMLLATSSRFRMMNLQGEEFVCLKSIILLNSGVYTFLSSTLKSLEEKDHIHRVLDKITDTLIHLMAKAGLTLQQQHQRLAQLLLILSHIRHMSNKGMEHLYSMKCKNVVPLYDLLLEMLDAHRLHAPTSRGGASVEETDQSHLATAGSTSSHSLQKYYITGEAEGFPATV

In the case of `NCc1ccccc1`, the Potency result in assay [1], in assay [2], in [3], in [4], in assay [5] and in assay [6] was “inactive” in each case. The Potency result in assay [7], in assay [8], in [9], in assay [10], in assay [11] and in assay [12] was “inactive” in each case. In addition, the Potency entry in [13] is “inactive”. In addition, in assay [14], the compound was classed as inactive.

In the case of `CC(C)CCCC(C)CCO` (stereo unspecified), the Potency entry in assay [1], in assay [2], in assay [3], in [4], in [7] and in [8] was “inactive” each time. Moreover, the Potency result in assay [9], in assay [10], in assay [15], in assay [11] and in [12] was “inactive” throughout. Also, the outcome in assay [16] and in [14] was inactive.

Regarding `Cn1c(=O)c2c(ncn2CC(O)CO)n(C)c1=O` (stereo unspecified), the Potency result in assay [1], in [2], in assay [3], in assay [4], in assay [5] and in assay [6] was “inactive” in each case. For the same compound, the Potency result in assay [7], in assay [8], in assay [9], in assay [10], in assay [15] and in assay [17] was “inactive” throughout. For the same compound, the Potency entry in assay [11], in assay [12] and in [13] was “inactive” each time. Besides, the compound was called inactive in assay [16] and in [14].

As for `Oc1ccc(Cc2ccccc2)cc1`, the Potency entry in [1], in [2], in assay [3], in assay [7], in [8] and in [9] was “inactive” each time. The Potency result in assay [10] and in assay [11] was “inactive” throughout. Also, the Potency in assay [4] was 36 µM (active); in assay [5], 22.7 µM (active). Also, the call in assay [16] and in [14] was inactive.

Regarding `CCOC(=O)CC(=O)c1cc(F)c(Cl)nc1Cl`, the Potency result in [1], in assay [18], in assay [2], in [7], in assay [8] and in assay [9] was “inactive” each time. In addition, the Potency result in assay [10], in assay [15], in assay [11], in assay [12] and in assay [13] was “inactive” in each case. In addition, the compound was classed as inactive in assay [16] and in assay [14].

As for `Cc1cccc(C(C)(C)C)c1O`, the Potency entry in assay [1], in assay [2], in [4], in [6], in assay [7] and in assay [9] was “inactive” in each case. The Potency result in assay [10], in [15] and in assay [12] was “inactive” throughout. Besides, the outcome in assay [16] and in [14] was inactive.

Take `CN(C)CC/C=C1\c2ccccc2COc2ccccc21`: the Potency result in assay [1], in [2], in assay [3], in assay [4], in assay [7] and in assay [8] was “inactive” throughout. Besides, the Potency result in assay [9], in assay [10], in assay [17], in assay [11] and in assay [13] was “inactive” throughout. Besides, the compound was classed as inactive in assay [16] and in assay [14].

`O=C(O)C(c1ccc(Cl)cc1)c1ccc(Cl)cc1`: the Potency entry in assay [1], in [18], in assay [2], in [4], in [5] and in assay [6] was “inactive” each time. For the same compound, the Potency result in [7], in assay [8], in [9], in assay [10], in assay [15] and in assay [11] was “inactive” in each case. The Potency result in assay [12] and in [13] was “inactive” in each case. For the same compound, the compound was called inactive in assay [16] and in assay [14].

Regarding `C1=Cc2ccccc2C1`, the Potency entry in assay [1], in assay [18], in assay [3], in [4], in [5] and in assay [6] was “inactive” in each case. Besides, the Potency entry in [7], in assay [8], in assay [9], in [10], in assay [15] and in assay [11] was “inactive” in each case. The Potency result in assay [12] and in assay [13] was “inactive” in each case. For the same compound, the result in assay [16] and in assay [14] was inactive.

In the case of `C=CCCCCCC`, the Potency result in [1], in assay [2], in assay [3], in assay [4], in [5] and in [7] was “inactive” throughout. Further, the Potency result in assay [8], in assay [9], in assay [10], in [15], in assay [11] and in [12] was “inactive” throughout. In assay [13], the Potency entry is “inactive”. The call in assay [16] and in assay [14] was inactive.

Regarding `CC(C)c1ccc2c(C(C)C)cc(C(C)C)c(S(=O)(=O)O)c2c1`, the Potency result in [2], in assay [3], in assay [4], in [6], in assay [7] and in assay [8] was “inactive” throughout. The Potency result in assay [9], in assay [10], in [15], in assay [12] and in assay [13] was “inactive” throughout. For the same compound, the call in assay [16] and in assay [14] was inactive.

As for `Nc1nc(CC(=O)O)cs1`, the Potency result in [1], in assay [18], in [2], in [3], in [5] and in assay [6] was “inactive” each time. Besides, the Potency entry in assay [7], in [8], in [9], in assay [10], in assay [11] and in assay [12] was “inactive” each time. In addition, the Potency entry in [13] is “inactive”. The outcome in [14] was inactive.

On to `COc1ccccc1OC(=O)Oc1ccccc1OC`, for which the Potency entry in [18], in assay [2], in [3], in assay [4], in assay [5] and in assay [6] was “inactive” each time. Besides, the Potency result in assay [7], in [8], in assay [9], in [10], in assay [17] and in assay [11] was “inactive” throughout. In addition, the Potency result in [12] and in assay [13] was “inactive” throughout. Also, the compound was classed as inactive in assay [16] and in assay [14].

Regarding `OCCC1CCCCN1` (stereo unspecified), the Potency result in assay [1], in assay [18], in assay [4], in assay [5], in assay [6] and in assay [7] was “inactive” each time. In addition, the Potency entry in [8], in assay [9], in assay [10], in assay [15], in assay [11] and in assay [12] was “inactive” in each case. Also, the compound was classed as inactive in [14].

On to `CN(C)CCCOc1nn(Cc2ccccc2)c2ccccc12`, for which the Potency entry in assay [1], in assay [2], in assay [3], in assay [5], in [6] and in assay [7] was “inactive” each time. Moreover, the Potency result in assay [9], in assay [10], in assay [15], in assay [17], in assay [11] and in assay [13] was “inactive” throughout. Besides, in assay [14], the compound was called inactive.

As for `O=C1[C@H](CC[C@H](O)c2ccc(F)cc2)[C@@H](c2ccc(O)cc2)N1c1ccc(F)cc1`, the Potency entry in assay [1], in assay [18], in assay [3], in [6], in [7] and in assay [8] was “inactive” in each case. Besides, the Potency entry in assay [9], in assay [10], in assay [17] and in assay [12] was “inactive” each time. Also, the Potency in assay [4] is 23.9 µM (active). The outcome in assay [14] was inactive.

Take `Cn1sccc1=O`: the Potency entry in assay [1], in assay [2], in [4], in assay [5], in assay [6] and in assay [7] was “inactive” each time. The Potency result in assay [8], in assay [9], in assay [10], in assay [15] and in assay [11] was “inactive” throughout. Moreover, the result in assay [16] and in [14] was inactive. Besides, the results for the Potency in assay [12] and in assay [13] were 48.6 µM (active) and 27.3 µM (active), respectively.
